Shown are actives, neighbours in structure and some others; about 3.4% of the full set was active somewhere.
FBW7 activator = human FBW7 E3 ligase activation, primary screen. Q969H0. AlphaScreen FBW7–phospho-cyclin E peptide binding, activator screen. normalized activity (activation), % at 26.1 µM. actives 0.13% (n = 650,000); in the data active = normalized activity above about 1.9%;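 note: purified mutant Fbw7 with reduced substrate affinity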
MITF primary = inhibitors of human MITF. actives 0.91% (n = 650,000). O75030. inhibition, % at 2.6 µM. AID 1259374. AlphaScreen MITF homodimerization, bead proximity signal; in the data active = inhibition above about 50%;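 note: 0% = vehicle wells with protein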
Target sequence (O75030 whole entry, looked up): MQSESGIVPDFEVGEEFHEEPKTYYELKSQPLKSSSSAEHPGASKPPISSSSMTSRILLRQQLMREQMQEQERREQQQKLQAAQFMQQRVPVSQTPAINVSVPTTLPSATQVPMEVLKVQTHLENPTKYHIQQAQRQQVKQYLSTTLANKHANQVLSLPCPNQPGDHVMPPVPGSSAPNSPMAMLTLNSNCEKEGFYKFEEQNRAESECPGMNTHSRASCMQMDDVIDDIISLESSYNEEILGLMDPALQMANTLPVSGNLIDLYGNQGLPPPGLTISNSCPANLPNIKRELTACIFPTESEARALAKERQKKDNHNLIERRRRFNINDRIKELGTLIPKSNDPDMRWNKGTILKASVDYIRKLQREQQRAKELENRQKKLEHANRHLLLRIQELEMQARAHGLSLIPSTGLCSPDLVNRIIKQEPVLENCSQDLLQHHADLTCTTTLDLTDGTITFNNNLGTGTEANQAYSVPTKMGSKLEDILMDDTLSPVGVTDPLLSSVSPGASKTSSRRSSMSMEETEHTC
GPR151 activ = human GPR151 activation; Q8TDV0; PathHunter beta-arrestin GPR151 cells, luminescence; activation, % at 11.2 µM; actives 1% (n = 650,000); AID 1508602; in the data active = activation above about 4.9%;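 note: 0% = median of compound wells and 100% = cells with positive control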
TEAD-YAP block = TEAD-YAP interaction inhibition | inhibition, % at 9.12 µM | HEK-TIYL cells, TEAD-Gal4/YAP UAS-luciferase luminescence | AID 1259422 | actives 1.4% (n = 640,000); in the data active = inhibition above about 32%;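 note: 0% = median of test compound wells and 100% = reference inhibitor wells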
Active calls of the source: *; . = no result shown.

SMILES | FBW7 activator | MITF primary | GPR151 activ | TEAD-YAP block
Cc1cc(C)cc(NC(=O)CN(Cc2ccc(Br)cc2)S(=O)(=O)c2ccccc2)c1 | 0 | 4 | 1 | -27
O=C1C=CC2=C3c4cc(O)c(O)cc4CC3(O)COC2=C1O (stereo not drawn) | 0 | 92* | -1 | -16
C=CCn1c(=NC(=O)c2ccco2)sc2cccc(OC)c21 | 0 | 15 | 0 | 8
CC1=CC2=NC(=O)/C(=C\c3cc(C)n(-c4cccc(Cl)c4)c3C)C(=N)N2O1 | 0 | 14 | -2 | -3
C=CCOc1ccc(-c2nn(-c3ccccc3)cc2/C=c2\sc3nc(-c4cccs4)nn3c2=O)cc1 | 0 | -10 | 3 | -4
O=C(Cn1c(NCCCO)nc2ccccc21)c1cccc([N+](=O)[O-])c1 | 0 | -5 | 0 | 12
Nc1ccc(-c2nc3ccc(C(=O)O)cc3[nH]2)cc1 | 0 | -6 | -8 | 36*
COc1ccccc1N1C(=O)/C(=C\c2cccn2C)C(=O)NC1=S | 0 | 56* | 0 | 14
O=C(NC1CCCCC1)C(=S)NC1CCCC1 | 1 | 10 | -1 | -55
NC(CCC(=O)NC(CSN=O)C(=O)NCC(=O)O)C(=O)O (stereo not drawn) | 0 | 11 | 1 | .
O=C(CCl)Nc1ccc2c(c1)OC(F)(F)O2 | 0 | 15 | 1 | 37*
COC(=O)c1ccccc1OCCOCCOc1cccc2cccnc12 | 0 | 1 | 1 | -7
CCC(=O)NC(c1ccc(OC)cc1)c1ccc2cccnc2c1O (stereo not drawn) | -2 | 63* | 0 | 32*
O=[N+]([O-])c1cc(CN2CCC(c3ccccc3)C2)c(O)c2ncccc12 (stereo not drawn) | -1 | 55* | 2 | 32*
O=C(NCc1ccccc1)c1ccc2cncc(-c3ccccc3)c2n1 | 0 | 60* | -1 | 66*
CCN1CCN(CCCNC(=O)CCCNC(=O)Cn2cnc3sc4c(c3c2=O)CCCC4)CC1 | 0 | 17 | -1 | 6
COc1ccccc1/C=C1\N=C(c2ccccc2)OC1=O | 0 | -4 | 0 | -2
O=C1CCCC2=C1C(c1cccs1)Nc1ccc(C(=O)c3ccccc3)cc1N2 (stereo not drawn) | 0 | -3 | 0 | 55*
O=C(O)CCc1ccc(-c2cnn3c(N4CCC(O)CC4)ccnc23)cc1 | 0 | 7 | -1 | 37*
CC1=C(C(=O)NC2CCCc3c2cnn3-c2ccc(F)cc2F)OCCO1 (stereo not drawn) | 0 | 8 | 0 | 30
COCCn1c(C)cc(C(=O)COC(=O)c2cccc(O)c2)c1C | 0 | -6 | -11 | 62*
Cc1c(C(=O)N(C)Cc2ccccc2)sc2ncn(C)c(=O)c12 | 0 | 13 | -2 | -15
COc1ccc(-c2cnnc(NCCCn3ccnc3)n2)cc1 | 0 | 1 | 0 | 32*
Cc1ccc(-c2nnc(N3CCN(C(=O)c4ccco4)CC3)c3ccccc23)cc1 | 2.3* | -3 | 1 | 26
O=C(CSc1nc2ccccc2[nH]1)Nc1ccc(Br)cn1 | 0 | -13 | 2 | 76*
SMILES | FBW7 activator | MITF primary | GPR151 activ | TEAD-YAP block
Cn1c(=O)c2c(ncn2CC(=O)N/N=C/c2ccccc2F)n(C)c1=O | 0 | -1 | 0 | 2
CN(C)c1cccc(Nc2nc(Nc3ccc(N4CCOCC4)cc3)c3ncn(-c4ccsc4)c3n2)c1 | 0 | 5 | 0 | 9
O=C(NCc1ccc(F)cc1)c1ccc(N2CC3CC(C2)c2cccc(=O)n2C3)c(NC(=O)c2ccc(F)cc2)c1 (stereo not drawn) | 0 | 3 | 1 | 84*
OC1(c2ccc(Cl)cc2)CCN(Cc2ccc(F)cc2)CC1 | 0 | 3 | -1 | -6
COc1ccc(S(=O)(=O)NCCNc2nc(C)cc(N(C)C)n2)c(OC)c1 | 0 | 9 | -2 | 32*
OC1CCN(c2cccc(-c3ccnc(Nc4ccc(-n5ccnn5)cc4)n3)c2)CC1 | 0 | -3 | 0 | 37*
O=C(COc1ccccc1)Nc1ccc(Oc2ccc3c(c2)C(=O)NC3=O)cc1 | 0 | 8 | -1 | 51*
Cn1nccc1C(=O)Nc1ccc(OC(=O)c2ccnn2C)cc1 | 0 | -5 | 2 | 34*
Fc1ccc(-c2cc(NCCCn3ccnc3)nc(-c3ccncc3)n2)cc1 | 0 | 43 | 1 | -4
CCCSc1nnc(-c2ccc(OC)cc2)o1 | 1 | 9 | -3 | 45*
Cc1ccc(-c2cnc(SCCNC(=O)c3ccc(Br)o3)[nH]2)cc1 | 1 | 11 | -2 | -4
NC(=O)NC(=O)COC(=O)/C=C/c1ccc(OC(F)F)cc1 | 0 | 9 | 2 | 0
CSc1nnc(NC(=O)c2ccc(C(C)(C)C)cc2)s1 | 0 | -2 | -2 | 32*
C/C(=N\Nc1cc(-n2cc(C)cn2)ncn1)c1ccccc1 | 0 | 4 | 0 | -10
COc1cccc(NS(=O)(=O)c2ccc(Oc3ccccc3OC)cc2)c1 | 0 | -2 | -1 | 6
O=C(Nc1nc2c(s1)CN(Cc1ccccc1)CC2)c1ccc2ccccc2c1 | 0 | 5 | 4 | 33*
COc1cc(Nc2nc(Nc3ccc(-n4ccnc4)cc3)nc3c2ncn3-c2ccccc2)cc(OC)c1OC | 0 | 9 | 0 | 34*
O=C(N1CCOCC1)N1CCCC(c2ncncc2-c2ccncc2)C1 (stereo not drawn) | 2.2* | 16 | 0 | 11
c1ccc(-n2cnc3c(NCc4nc5ccccc5[nH]4)nc(N4CCN(c5ccccn5)CC4)nc32)cc1 | 0 | -1 | -2 | 48*
O=c1cc(CN2CCN(Cc3ccc4c(c3)OCO4)CC2)c2cc(O)c(O)cc2o1 | -1 | 91* | 4 | -3
COc1cccc(NS(=O)(=O)c2ccc3c4c2CC(=O)N4CC(C)S3)c1 (stereo not drawn) | 0 | 16 | -2 | 40*
COc1cc(Nc2nccn3c(-c4ccccc4)cnc23)cc(OC)c1OC | -1 | -14 | 0 | 59*
CCc1cc(NCc2cccs2)n2nc3nc(C)cc(C)c3c2n1 | 0 | -8 | 0 | -3
CCCC(=O)NC(c1ccc(Cl)cc1Cl)c1ccc2cccnc2c1O (stereo not drawn) | -1 | 26 | -1 | 63*
O=c1sc2c(s1)SC1CC=CC1S2 (stereo not drawn) | 0 | -2 | -1 | 4
SMILES | FBW7 activator | MITF primary | GPR151 activ | TEAD-YAP block
CCOCc1cc(CN2CCOCC2)c(O)c2ncccc12 | -1 | 86* | -1 | -3
O=C(Oc1ccc(Br)cc1C(=S)N1CCOCC1)c1ccccc1Cl | 0 | 3 | 2 | 1
COc1ccc2cc3c(N)nn(C(=O)c4ccccc4F)c3nc2c1 | 0 | 4 | 0 | 55*
COCCNC(=O)c1ccccc1NS(=O)(=O)c1cccc2cccnc12 | 0 | 15 | -1 | 8
Cc1ccc(N2CCOCC2)cc1 | 0 | 11 | 1 | 4
C=CCN1C(=O)/C(=C\c2cc([N+](=O)[O-])cc([N+](=O)[O-])c2O)SC1=S | -1 | 8 | 0 | 12
COc1cc(C)c(/C=C2/C(=O)NC(=O)N(Cc3ccco3)C2=O)c(OC)c1 | 0 | 64* | -1 | 9

Source: PubChem BioAssay (The Scripps Research Institute Molecular Screening Center)
